Reference: PubChem BioAssay (NCI)
This is part of a sample that, as a whole, favours compounds with a hit. Of some 83,000 tested, about 20% had one in any assay.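 In brief: 96-well plates, 48 h treatment, single concentration, percent growth endpoint.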 Unmarked numbers belong to inactive results. Calls of active or inactive are those of the source. The calls were made as follows: active = growth percent below 10; inactive = the rest.

Columns and labels:
Assay in all cases: NCI-60 one-dose screen, 48 h (100 = growth as untreated, 0 = no growth, -100 = all killed)
Conditions in all cases: 10 µM unless noted
[1] = tested on: NCI-H23 lung
[2] = tested on: NCI-H226 lung
[3] = tested on: NCI-H322M lung
[4] = tested on: HOP-62 NSCLC
[5] = tested on: NCI-H460 lung
[6] = tested on: HOP-92 NSCLC
[7] = tested on: A549/ATCC NSCLC
[8] = tested on: 786-0 renal
[9] = tested on: COLO 205 colon

Row | Compound | growth [1] | growth [2] | growth [3] | growth [4] | growth [5] | growth [6] | growth [7] | growth [8] | growth [9]
1 | COc1cc(/C=C/C(=O)C(C(=O)/C=C/c2ccc(OC(=O)CCNC34CC5CC(CC(C5)C3)C4)c(OC)c2)C(=O)CCNC23CC4CC(CC(C4)C2)C3)ccc1OC(=O)CCNC12CC3CC(CC(C3)C1)C2 (stereo unspecified) | 32.2% | 31.4% | 51.6% | 29.8% | 7.93% (active) | 44.6% | 29.1% | -53.3% (active) | 17.7%
2 | COc1ccc(-c2nnc3c4[nH]cnc4ncn23)c(OC)c1 | 22.3% | 43.5% | 32.9% | 25.8% | 39.4% | 52.9% | 71.6% | 21.3% | 32.5%
3 | OCCCc1n(Cc2ccc3ccccc3c2)c2ccccc2[n+]1Cc1ccc2ccccc2c1 | 19% | 48.5% | 49.9% | 37.5% | 18.4% | -24.3% (active) | 68.4% | 36% | -58.9% (active)
4 | COc1ccc(NC(=O)c2ccc(-c3ccccc3)cc2)c(C(N)=O)c1 | 94.5% | 94.9% | 91.6% | 103% | 100% | 103% | 94.1% | 106% | 110%
5 | CCCCc1n(Cc2ccc3ccccc3c2)cc[n+]1Cc1ccc2ccccc2c1 | -23.8% (active) | -0.475% (active) | 23.3% | -2.71% (active) | -13.1% (active) | -38.2% (active) | 29.8% | -18.4% (active) | -77.1% (active)
6 | COc1cc2c(cc1OC)C(CC1(O)CCCCC1)N(S(=O)(=O)c1ccc(C)cc1)CC2 (stereo unspecified) | 29.3% [100 µM] | 57.6% [100 µM] | 57.8% [100 µM] | 79.3% [100 µM] | 8.16% [100 µM] (active) | -10.6% [100 µM] (active) | 20.9% [100 µM] | 29.7% [100 µM] | 1.18% [100 µM] (active)
7 | COC(=O)[C@H](Cc1cnc[nH]1)NC(=O)[C@@H](NC(=O)Nc1cc(C(F)(F)F)cc(C(F)(F)F)c1)C(C)C | -70.6% [100 µM] (active) | -44.1% [100 µM] (active) | -94.9% [100 µM] (active) | -92.5% [100 µM] (active) | -42.5% [100 µM] (active) | -96.7% [100 µM] (active) | -70.8% [100 µM] (active) | -90.7% [100 µM] (active) | -82.6% [100 µM] (active)
8 | COc1ccc(OC)c2c1CCC1(C2)NC(=O)NC1=O (stereo unspecified) | 106% | 102% | 107% | 95.2% | 107% | 69.3% | 98.9% | 113% | 98.9%
9 | COc1cc(-c2nnc(-c3nc(-c4cc(OC)c(OC)c(OC)c4)n4ccccc34)o2)ccc1N | 67.7% | 83% | 83.1% | 89% | 68.3% | 29.2% | 28.2% | 68.6% | 88.7%
10 | COc1ccc(-c2cc(-c3nnc(SCC(=O)Nc4ccc(C(C)=O)cc4)n3-c3ccccc3)c3ccccc3n2)cc1OC | 96.2% | 105% | 102% | 84% | 103% | 104% | 94.9% | 97.1% | 98.8%
11 | O=CN1N=C(c2ccc(Cl)cc2)CC1c1cccc(Nc2ccnc3cc(Cl)ccc23)c1 (stereo unspecified) | 11.6% | 24.4% | 42.4% | 8.16% (active) | 11.1% | 21.5% | 20.9% | 20.5% | -26.9% (active)
12 | NS(=O)(=O)c1ccc(-n2ncc3c(NC4CCCCC4)ncnc32)cc1 | 103% | 91.5% | 107% | 101% | 110% | 47.4% | 83% | 81% | 95%
13 | C[C@@H]1[C@H]2[C@H](C=C3[C@@H]4CC[C@H]5Cc6nc7c(nc6C[C@]5(C)[C@H]4C[C@@H](O)[C@@]32C)C[C@@H]2CC[C@H]3C4=C[C@@H]5O[C@@]6(CC[C@](C)(CO)O6)[C@@H](C)[C@@]5(O)[C@@]4(C)[C@H](O)C[C@@H]3[C@@]2(C)C7)O[C@]12CCC(C)(C)O2 | 33.6% | 20.7% | 27.8% | -24.5% (active) | 0.313% (active) | -4.69% (active) | 12.8% | -25.3% (active) | -39.3% (active)
14 | NS(=O)(=O)c1ccc(-n2ncc3c(SCc4ccccc4)ncnc32)cc1 | 100% | 99.8% | 87.7% | 66.9% | 105% | 43% | 80.8% | 85.1% | 110%
15 | CCOC(=O)Nc1ccc2c3c(cccc13)-c1ccccc1-2 | 42.8% | 63.1% | 50.6% | 45.1% | 19.2% | 81.6% | 47% | 44.1% | 24.3%
16 | CCOC(=O)CNC(=O)C1(NC(=O)CNC(=O)OCc2ccccc2)CCCC1 | 105% | 115% | 109% | 112% | 112% | 96.2% | 89.8% | 94.9% | 120%
17 | O=C1/C=C/[C@@H](O)[C@@H]2C[C@@H](O)C[C@H]2/C=C/CCC[C@H](CO)O1 | 13.5% | -63.4% (active) | 41.7% | 43.6% | 45.1% | 58.3% | 31.3% | -59.6% (active) | -71.6% (active)
18 | O=C(CN1CCN(c2ccc(Cl)cc2)CC1)N1CCN(c2nnc(-c3ccc(Cl)cc3)c(-c3ccc(Cl)cc3)n2)CC1 | 85% | 62% | 77.9% | 103% | 75.3% | 60.1% | 15% | 80.6% | 90.8%
19 | CN1CCN(CCCCCN=c2cc3c(=O)n(CCCCCN4CCN(C)CC4)c(=O)c4c(NCCCCCN5CCN(C)CC5)cc5c(O)n(CCCCCN6CCN(C)CC6)c(=O)c2c5c4-3)CC1 | 34.1% | 0.125% (active) | -23.2% (active) | 14.6% | 5.16% (active) | 2.86% (active) | 5.01% (active) | 92.9% | -15.4% (active)
20 | [N-]=[N+]=NCc1cccc(/C(O)=C/C(=O)C(=O)O)c1 | 85.4% | 86.1% | 93.8% | 94.5% | 104% | 92.7% | 93.6% | 97.3% | 99.6%
21 | CCCCCCCCN(CCO)CCCCCCCC | 103% | 92.8% | 96.1% | 103% | 106% | 97% | 99.7% | 101% | 107%
22 | CCN(CC)c1ccc(N=C2C=CC(=O)C=C2NC(C)=O)cc1 | 92.9% | 93.7% | 105% | 107% | 106% | 104% | 100% | 111% | 96.8%
23 | Cc1cccc2nnc(-c3ccccc3)n12 | 104% | 106% | 104% | 125% | 108% | 105% | 94.4% | 94.8% | 118%
24 | COc1c(Br)cc(C(c2cc(Br)c(OC)c(Br)c2)c2ccccc2C(=O)O)cc1Br | 97.3% | 99.8% | 102% | 94.1% | 105% | 55.7% | 98.7% | 100% | 110%
25 | Nc1ccccc1-c1ccn[nH]1 | 110% | 86.8% | 93.8% | 87.4% | 104% | 91.4% | 89.6% | 98.9% | 86.6%
26 | CCCCCCCSc1ncnc2[nH]ncc12 | 93.9% | 77.4% | 93.9% | 95.7% | 103% | -2.1% (active) | 101% | 76.3% | 93.9%
27 | COc1ccc2c(c1)[n+](=O)c(C(=O)/C=C/c1cc(OC)c(OC)c(OC)c1)c(C)n2[O-] | 65.9% | 79.1% | 81.3% | 101% | 44.7% | 63.7% | 74.1% | 70.9% | 58.9%
28 | CSc1nc2nc3c(nc2c(=O)n1C)C(=O)c1ccccc1C3=O | -26.4% (active) | -55.6% (active) | -89.8% (active) | -97.9% (active) | -62% (active) | -40% (active) | -67.3% (active) | -50.5% (active) | -86.2% (active)
29 | CCN(CC)CCNCC(=O)Oc1ccc(/C=C/C(=O)CC(=O)/C=C/c2ccc(OC(=O)CNCCN(CC)CC)c(OC)c2)cc1OC | 5.35% (active) | 21% | 55.4% | 34% | 3.7% (active) | 39.1% | 38.2% | -34.9% (active) | 17.1%
